Screening results (PubChem BioAssay)
PINK1 modulator: PINK1 expression modulation. PINK1 immunofluorescence, high-content cytometry, 24 h. Potency, µM (titrated, usually from 76.6 µM), for inactives: top-dose activation (PINK1 increase), usual class: activators. 410,000 compounds, 0.2% hits. AID 624263; active = well fitted activation curve with a large enough effect; inconclusive = small, poorly fitted or top-dose-only effect; cell line not stated here; note: % of control where 0% means no effect; nearly all actives have a fitted effect of over 65% in size
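Readout is PINK1 immunofluorescence, quantified alongside mitochondrial, cell and nuclear markers by laser-scanning microplate cytometry. Cells from a stable line were exposed to compound titrations (5 concentrations) for 24 hours, with CCCP controls.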
SW480 rerep: induces DNA re-replication in SW480 colon adenocarcinoma cells | 340,000 compounds, 1.8% hits | SW480 DNA re-replication, Hoechst DNA content imaging, 48 h | AID 624297 | Potency, µM (top dose mostly 46.1 µM), for inactives: at the top dose re-replication activation, actives largely listed as activators; note: % of control where 0% means no effect; nearly all actives have a fitted effect of over 55% in size
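Per well, 250 cells were exposed to pinned compound for 48 hr. Nuclear DNA was visualised with Hoechst (40 min, 37 C) and total object intensity recorded by fluorescence scanning.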
MCF10A rereplic: induces DNA re-replication in MCF 10a normal breast cells | MCF 10A DNA re-replication, Hoechst nuclear intensity, 48 h | Potency, µM (highest dose often 46.1 µM), inactives show at the top dose activity, positive = re-replication, usual class: activators | 350,000 compounds, 2.9% hits; note: % of control where 0% means no effect; nearly all actives have a fitted effect of over 50% in size
KB-V1 cytotox: KB-V1 MDR subline cytotoxicity; KB-V1 MDR cells viability, CellTiter-Glo, 72 h; Potency, µM (series often up to 46.1 µM), actives largely listed as cytotoxic; 400,000 compounds, 3.4% hits; note: % is set by controls: 0 for no effect and ±100 for the full control effect; nearly all actives have a fitted effect of over 60% in size
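In this primary screen, KB-V1 cells overexpressing P-gp are incubated with library compounds (lowest to highest concentration) for 72 h at 37 degrees C before a luminescent ATP viability read.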
KB-3-1 tox: KB-3-1 parental cell cytotoxicity | KB-3-1 viability, CellTiter-Glo ATP luminescence, 72 h | Potency, µM (doses to about 46.1 µM), actives largely listed as cytotoxic | 400,000 compounds, 1.4% hits | AID 1347075; note: % is set by controls: 0 for no effect and ±100 for the full control effect; nearly all actives have a fitted effect of over 60% in size
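Cytotoxicity measured as CellTiter-Glo luminescence after 72 h at 37 C. Compound titrations were pinned onto drug-naive KB-3-1 parental adenocarcinoma cells grown in DMEM with 10% FBS, and normalized data fitted to concentration-response curves.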
* hit, by the source's call; i = inactive; ? = inconclusive; . = no result given; [ ] = remark or other dose. In the library only some 6.7% were active in any assay of this set; here they are far more common. Unless noted, calls come from the whole dose curve; as a rule, active = well fitted curve in the direction sought with a large enough effect; inconclusive = small, poorly fitted or top-dose-only effect, or another doubt; inactive = no such curve, though single readings can be large; an effect the other way counts as inactive or inconclusive. Potency is the fitted concentration of half-maximal effect.

SMILES	PINK1 modulator	SW480 rerep	MCF10A rereplic	KB-V1 cytotox	KB-3-1 tox
CCCCCCSc1nsc(NC(=O)CCC)n1	3%	26%	20%	i	i
Cc1ccccc1OCC(=O)Nc1ccc(N2CCN(S(C)(=O)=O)CC2)cc1	-2%	-1%	9%	3.7µM*	i
CCOC(=O)C1CCCN(Cc2cc(Br)c(OC)cc2OC)C1 (stereo not drawn)	1%[38.3 µM]	-1%	1%	10µM*	i
COc1ccc(-c2nc(Cn3c(SCc4ccccc4F)nc4cccnc43)c(C)o2)cc1	4%	.	.	.	.
Cc1ccc(Nc2c(-c3ccccc3)nc3cnccn23)cc1	4%	17%	23µM*	i	i
CC(=O)C12OC1CC1C3CCC4=CC(=O)CCC4(C)C3CCC12C (stereo not drawn)	4%	-4%	0%	i	i
COc1ccc(-c2ccc3ncnc(NCc4ccc(C)o4)c3c2)cc1OC	.	.	.	?	i
COCCn1c(=O)c(-c2ccccc2)nc2cnc(OC)nc21	1%	.	.	.	.
COC(=O)CC1Oc2ccc(F)cc2-n2cc(-c3ccc(Cl)cc3)nc21 (stereo not drawn)	12%	.	.	i	i
COc1ccc(CCNC(=O)CCN2C(=O)c3cccc4cccc(c34)C2=O)cc1OC	4%	11%	4%	i	i
O=C(CNC(=O)c1ccccc1)OCc1cc(=O)n2nc(C3CC3)sc2n1	2%	.	.	i	i
CC1(c2nnnn2Cc2ccccc2)CCC(=O)N1Cc1ccco1 (stereo not drawn)	0%	.	.	i	i
Cc1ccc(S(=O)(=O)N2CCC(C(=O)Nc3ccccc3N3CCCC3)CC2)cc1	-2%	7%	-2%	5.8µM*	i
COc1cccc(CC2(CO)CCCN(Cc3ccc(C)s3)C2)c1 (stereo not drawn)	2%	-17%	?	?	i
O=C(CCN1C(=O)/C(=C/c2ccccc2F)SC1=S)NCCCn1ccnc1	2%	-6%	21µM*	i	i
O=S(=O)(N/N=C1\CC(c2ccccc2)Oc2ccccc21)c1ccccc1 (stereo not drawn)	-2%	8%[9.22 µM]	2%	i	i
CCn1c2ccccc2c2cc(NC(=O)c3cc(OC)cc(OC)c3)ccc21	11%	0.65µM*	1.5µM*	2.3µM*	?
CC(/C=N/NC(=O)Cc1cccn1C)=C\c1ccccc1	-2%	-2%	3%	16µM*	i
CN(CC(=O)Nc1ccc(S(=O)(=O)N2CCCC2)cc1)Cc1ccc(Cl)cc1Cl	-1%	.	9%	13µM*	i
Cc1ccnc(Sc2ccc([N+](=O)[O-])cc2[N+](=O)[O-])n1	0%[38.3 µM]	12µM*	?	?	?
C[N+](=O)C1C(=O)Nc2ccccc21 (stereo not drawn)	.	.	.	i	.
Cc1cc(C(=O)N[C@H](c2ccccc2)[C@@]2(C)C[C@@H]2[C@@H](C)C(=O)Nc2ccc3ccccc3c2)n(C)n1	20%	15µM*	?	?	?
OC1(c2ccccc2)CCN(Cc2ccccc2)C2CCCCC21 (stereo not drawn)	18%	-35%	11%	23µM*	i
O=C(CC1S/C(=N/N=C/c2cccs2)NC1=O)Nc1ccc(Cl)cc1 (stereo not drawn)	13%	1%	-3%	i	i
CC(=O)c1cc(-c2ccccc2)n(CC(=O)Nc2ccc(C)c(C)c2)c1C	5%	4%	23µM*	i	i
SMILES	PINK1 modulator	SW480 rerep	MCF10A rereplic	KB-V1 cytotox	KB-3-1 tox
COc1ccc(C(=O)Nc2nnc(C3=COCCO3)o2)cc1	1%	18%	3%	i	i
Cc1ccc(-c2nc3cnccn3c2Nc2ccccc2)o1	3%	?	23µM*	?	i
CC(=O)c1ccc(N2CCN(C(=O)c3ccc(Cn4c(=O)[nH]c5ccccc5c4=O)cc3)CC2)cc1	8%	.	.	i	i
CC(C(=O)Nc1cccc([N+](=O)[O-])c1)N1CCN(C/C=C/c2ccccc2)CC1 (stereo not drawn)	-2%	8%	-2%	3.7µM*	i
O=C(CN1C(=O)NC2(CCCC2)C1=O)OCc1ccc(Br)cc1	0%	-34%	5%	i	i
COc1cc(NC(=O)C2=C(N3CCOCC3)/C(=C\c3ccc(N(C)C)cc3)CCC2)cc(OC)c1OC	3%	10µM*	18µM*	2.6µM*	12µM*
O=[N+]([O-])c1ccc2[nH]c(=S)[nH]c2c1	-1%	6%	-2%	i	i
O=C([C@@H]1C[C@@H](Sc2nc3ccccc3[nH]2)CN1Cc1ccc(Cl)cc1)N1CCN(c2ccccc2F)CC1	1%	.	.	.	.
Cc1ccc(-c2nc(CSCC(=O)Nc3cc(C)on3)c(C)o2)cc1	3%	-13%	1%	23µM*	i
O=c1c2ccccc2nc(/C=C/c2cccnc2)n1CCc1ccccc1	0%	-21%	29µM*	?	i
Cc1ccc(C)c(S(=O)(=O)N2CCN(C(=O)CCNS(=O)(=O)c3ccc(C)c(C)c3)CC2)c1	0%	1%	12%	2.9µM*	?
Cc1cccc(C(=O)N2c3ncnn3C3(CCCCC3)[C@@H]3CCCC[C@@H]32)c1	0%	.	.	i	i
Cc1ccc(NC(=O)[C@@H](C)NC(=O)[C@@H]2Cc3ccccc3CN2)cc1	1%	1%	-3%	i	i
COc1ccc(NC(=O)C(NC(=O)/C=C\c2ccc3c(c2)OCO3)c2ccccc2)cc1 (stereo not drawn)	4%	.	.	.	.
O=C(C/C=N/OCc1c(Cl)cccc1Cl)c1ccc(Cl)cc1	1%	16%	23µM*	i	i
Clc1ccc(Nc2ncnc3ccc(Br)cc23)cc1	3%[38.3 µM]	0%	?	10µM*	i
CCC(C(=O)Nc1ccc2[nH]ncc2c1)c1ccccc1 (stereo not drawn)	1%	0%	-1%	i	i
COc1ccc(-c2cc(C(=O)Nc3c(C(=O)c4ccc(C)c(F)c4)oc4ccccc34)no2)cc1	-1%	.	.	.	.
COc1ccc(S(=O)(=O)N(C)c2nc3ccccc3n3c(CC(C)C)nnc23)cc1	-1%	14%	12µM*	?	i
O=[N+]([O-])c1cccc(/C=N/n2cnnc2)c1	0%	4%	0%	i	i
